Data on 40 sequences can be found in the supplement of paper PMC6555819.

This assay relates to VDR:RXRa (NR concentration 270 nM, RXRa partner concentration 90 nM). Nature of the assay: PBM binding z-score (relative to random genomic background probes); higher = stronger binding; sequences stand for … in GC…GCGATTGACAGCGTAGAATGAAGG
Here is the method:
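Protein-binding microarray (Agilent 4x180K custom design, double-stranded 60-nt probes: 5' GC cap, 34-nt variable region, 24-nt constant primer region; full probe sequence given). Purified or IVT nuclear receptor:RXRα heterodimers (3:1 NR:RXRα, mostly 270:90 nM) or homodimers were incubated for 1 h in PBS with 2% milk and no ligand, then detected with Alexa488 antibodies. Fluorescence from o1-orientation probes (~5 replicates averaged) was converted to z-scores against 500 random hg19 background probes. Variable regions are seed direct-repeat (DR0–DR5) sites, all their single-nucleotide variants and half-site ablations.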
Turning to TCTATTAGTTTAAGGGCAACCGACGAGTCCGTTT, the PBM binding z-score amounted to 1.61.

The sequence ATCTCTAGGTAACTAAGTTCAGTGAATGCCGAAC gave a PBM binding z-score of 4.26.

For the sequence CGAACTAGGGCATGAGTTGATAGCAAATGCCGAT, the PBM binding z-score was 0.0428.

Consider TCATATAGGTAAACAGGTGAACGTCCGTAAGTTA, for which the PBM binding z-score worked out at 1.19.

ATCTCTAGGTAACCACGTTCAGTGAATGCCGAAC yielded a PBM binding z-score of 0.175.

Consider TATGCAGGGTCAAAGGCCAGAGTACGAATGTCGA, for which the PBM binding z-score came out at 4.61.

Sequence TCTATTAGTTGAAAGGCAACCGACGAGTCCGTTT showed a PBM binding z-score of 0.899.

In the case of GGAACGAGGGCAAAGTTGAGAGCATCTGTCGACG, the PBM binding z-score worked out at 1.55.

With CGAACTAGGTCATCCAGGACAGTGACTACATTGA, the PBM binding z-score came to 4.29.

In the case of ACTCGGAGGACAAAGGTTAGAGCTACGCCAGTGA, the PBM binding z-score came out at 0.555.

TGAATGAGGTTATAAGATCAGGGGACGTTGCAAA yielded a PBM binding z-score of 1.16.

ATCTCTAGGTAAAGGTTCAGTGAATCCCGAGGAT: the PBM binding z-score came out at 1.09.

Take TCGAGTAGGTTACCAATGGGGCATTAAGCTTTCT: the PBM binding z-score came to 0.0667.

Consider CGCGAAAGGTCGGTTGAGGTGAGTATACGGATAA, for which the PBM binding z-score came to 2.25.

As to ACTATTAGTTGACTGAGGGCAACCGATACGACGC, the PBM binding z-score was found to be 2.41.

Regarding GCAGTCAGGTGAAACGCAGGTAACTCAGGGTGGC, the PBM binding z-score was -0.464.

Sequence CGAAATAGGTCAAGGACAGTGAATCTCCGCACGC came in with a PBM binding z-score of 2.46.

GCATATAGGTAGTACAAGGTGAAAGTCCGATTGT: the PBM binding z-score was determined as 0.154.

As for CGTCCAAGGTCGATGCTAGGTCAGTGAAAGCATT, the PBM binding z-score amounted to 2.26.

For the sequence TTACCAATGTGAAAGGTCGTTGATGCACGCCTTG, the PBM binding z-score was found to be 2.08.

CCGACTGGGGCATAGGGTTACCATAAGCCAGCCC came in with a PBM binding z-score of 0.304.

In turn, CCGACTGGGGCATAAGGGTACCATAAGCCAGCCC had a PBM binding z-score of -0.316.

Sequence CCTACTGGGCCAAGGTCATTGTTCAGTCAAAGCA had a PBM binding z-score of 3.15.

GCTGCTAGGACAGGTTGGTCAGCTAACGGGTACG: the PBM binding z-score is -0.674.

CAAACTAGGTCACGTAAGGTCAAAGTCGAATGAC had a PBM binding z-score of 7.01.

Turning to TCTCGGAGGACAAGAAAGGTCAGAGCTCGACATC, the PBM binding z-score worked out at 2.67.

In the case of AGTCAAAGTTCACAAGGTAACGTAAGATTCAGCT, the PBM binding z-score stood at 4.25.

GGAACGAGGGCAAGTTGATACCAGAGTTTGATGG yielded a PBM binding z-score of 1.1.

Take ACTAGCAGGCTAAGGGTCACTCAAGATTAGTCCG: the PBM binding z-score came to 2.97.

ATCTATAGGTAAAAGTTCAGTGAATCCCGAGGAT displayed a PBM binding z-score of 1.28.

In turn, GCTCAGAGGACAAGGTCAGAGCTTTGTCCGTAGA had a PBM binding z-score of 1.69.

TCTTGTAGATCAAACGTTAAGAAAGCCGAAGCCT gave a PBM binding z-score of 0.359.

In turn, AGAATGAGGTTAAGATAAGGGAAACAGAATACAT showed a PBM binding z-score of 1.62.

In the case of GCGACTGGGGCAAAGCAGGTGACCATAAGGTTGG, the PBM binding z-score is -0.478.

In turn, CAGCCTAGGTCAGGTCCAGTATAGGAGGAACGTT yielded a PBM binding z-score of 0.304.

ACAGACAGGTGAGTGAAGCTAACTCAGCTGGACG returned a PBM binding z-score of -0.513.

Take CCTATTAGTTGACCATAAGGGCAACCGTAGCTCG: the PBM binding z-score was found to be 0.674.

GCTATCAGTTGAAAGGGCAACCGAATGATTCTCG: the PBM binding z-score was found to be 0.34.

As to TCTGCTTGGTCAGTTGGTCAGCTAACGAGCTGCC, the PBM binding z-score was -0.451.

As for TCTCAAAGTTCAAAGGTAACGTAAGTATCCACAC, the PBM binding z-score was 4.93.
